Hit rate of the full screen: of about 350,000 compounds, about 31,000 (8.9%) were called active. Entries that show only a call come without a potency. Roughly 15% stayed inconclusive and do not appear here. Calls come from the whole dose curve; as a rule, active = well fitted inhibition curve with a large enough effect; inconclusive = small, poorly fitted or top-dose-only effect; inactive = no such curve, though single readings can be large or run the other way. This excerpt belongs to a sample that is enriched for actives.
Target: Histone-lysine N-methyltransferase EHMT2 (Homo sapiens) (UniProt Q96KQ7)
Sequence (Q96KQ7 913-1193 limits assumed): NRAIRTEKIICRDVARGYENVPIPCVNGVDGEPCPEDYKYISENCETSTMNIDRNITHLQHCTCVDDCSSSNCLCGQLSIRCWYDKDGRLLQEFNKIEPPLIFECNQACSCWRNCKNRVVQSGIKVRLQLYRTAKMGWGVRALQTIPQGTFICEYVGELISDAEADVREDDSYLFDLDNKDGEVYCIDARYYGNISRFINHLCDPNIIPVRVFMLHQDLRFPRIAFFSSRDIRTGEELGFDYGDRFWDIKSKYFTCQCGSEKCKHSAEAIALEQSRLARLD
Assay: qHTS Assay for Inhibitors of Histone Lysine Methyltransferase G9a; note: nearly all actives have a fitted effect of over 75% in size
Details: G9a H3K9 monomethylation, AlphaScreen, 2 h; series mostly up to 59 µM
How it was run: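 G9a (20 nM) preincubated 15 min RT with compounds, then 500 nM biotinylated H3K9 peptide and 20 uM SAM added; 2 h RT reaction. Monomethyl-H3K9 product detected by AlphaScreen with anti-H3K9me1 antibody, streptavidin donor and anti-rabbit IgG acceptor beads.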
Potency is the fitted concentration of half-maximal effect.

Row | SMILES | Potency | activity, negative = inhibition
1 | COc1ccccc1C1CCN(c2ccc([N+](=O)[O-])cn2)CC1 | inactive | –
2 | COc1cccc(N=C2SC(C(=O)Nc3cccc(Cl)c3)CC(=O)N2C)c1 (stereo not given) | inactive | –
3 | O=C(NC1CCCCCC1)C1CCN(C(=O)c2ccc(Cl)cc2)CC1 | – | 6.11% [at 12.7 µM] (inactive)
4 | COc1ccc(OCc2nnc3n2N=C(c2ccccc2)C(CC(=O)O)S3)cc1 (stereo not given) | 1.58 µM (active) | –
5 | Cc1ccccc1N1CC(C(=O)Nc2ccc3c(c2)OCO3)CC1=O (stereo not given) | inactive | –
6 | Cc1ccc(S(=O)(=O)c2nc(-c3ccco3)oc2SCC(=O)Nc2ccc(F)cc2)cc1 | inactive | –
7 | CCCCN(C(=O)C1CCC1)c1c(N)n(Cc2ccccc2)c(=O)[nH]c1=O | – | -8.06% [at 12.7 µM] (inactive)
8 | Cc1cc(/C=N/NC(N)=O)c(C)n1C1CCCCC1 | 50.1 µM (active) | –
9 | COC(=O)c1cc(NC2c3ccccc3C(=O)N2c2ccc(Cl)cn2)cc(C(=O)OC)c1 (stereo not given) | inactive | –
10 | CCOC(=O)c1sc(NC(=O)COc2ncnc3ccccc23)c(C(=O)OCC)c1C | inactive | –
11 | COc1cc2c(cc1/C=C1/NC(=O)N(c3ccccc3)C1=O)OCO2 | inactive | –
12 | COc1ccc(OC)c(C(c2nnnn2C(C)(C)C)N2CCc3ccccc3C2)c1 (stereo not given) | 50.1 µM (active) | –
13 | COc1ccc(C2NC(=O)c3ccccc3N2)cc1 (stereo not given) | inactive | –
14 | Cc1ncc(CO)c(/C=N/NC(=O)c2cccc(S(=O)(=O)N3CCCC3)c2)c1O | inactive | –
15 | CCc1ccccc1NC(=O)Cn1c(=O)n(-c2cccc(C)c2)c(=O)c2c1c1cc(OC)ccc1n2C | inactive | –
16 | COc1ccc(-c2onc(C)c2C)cc1S(=O)(=O)NCCc1ccccc1 | inactive | –
17 | CC(C)(C)c1cc(C(=O)NCc2cccnc2)ccn1 | – | 17.8% [at 0.501 µM] (inactive)
18 | COc1cc(C(=O)NCC(c2ccco2)N2CCCC2)ccc1OCc1ccccc1 (stereo not given) | inactive | –
19 | COc1ccccc1CN1CCC(CNC(=O)c2cnn(-c3cccc(Cl)c3)c2C2CCN(C(=O)OC(C)(C)C)CC2)CC1 | inactive | –
20 | COc1ccccc1NC(=O)c1oc2ccccc2c1NC(=O)COc1ccccc1OC | inactive | –
21 | O=C1CN(C(=O)COc2c(Cl)cccc2Cl)c2ccccc2N1 | – | -3.18% [at 102 µM] (inactive)
22 | Cc1ccc(-c2nc(CS(=O)(=O)CC(=O)NCc3ccc4c(c3)OCO4)c(C)o2)cc1 | inactive | –
23 | O=C(CSc1oc(-c2ccco2)nc1S(=O)(=O)c1ccc(Cl)cc1)c1ccccc1 | inactive | –
24 | CCOC(=O)C1CCCN(C(=O)/C=C/c2ccc(OC)cc2)C1 (stereo not given) | inactive | –

Row | SMILES | Potency | activity, negative = inhibition
25 | CC1CCN(S(=O)(=O)c2ccc3c(c2)N(CC(=O)NCCc2ccccc2)C(=O)CO3)CC1 | inactive | –
26 | CCC(C)NC(=O)Cn1c(=O)n(-c2ccc(Cl)cc2)c(=O)c2c3c(sc21)CCCC3 (stereo not given) | inactive | –
27 | C[N+](C)(C)CCNC(=O)c1cc[n+](Cc2ccccc2)c(/C=N/O)c1 | 10 µM (active) | –
28 | Cc1cnc(C(=O)N2CCCC(C(=O)c3ccc(C(F)(F)F)cc3)C2)cn1 (stereo not given) | 22.4 µM (active) | –
29 | CCc1nn(CCCC(=O)Nc2ccc(C)cc2C)c(=O)c2cc3occc3n12 | inactive | –
30 | Cc1ccc(C(=O)Nc2ccc(OCc3cc(=O)n4c5c(sc4n3)CCCC5)cc2)cc1 | inactive | –
31 | COc1ccccc1-c1nnc(SCC(N)=O)o1 | inactive | –
32 | N#Cc1c(-c2ccc(Cl)cc2)c2c([nH]c1=S)CCCC2 | inactive | –
33 | O=C(CSc1ccc(-c2ccc(-n3cccn3)cc2)nn1)Nc1ccc([N+](=O)[O-])cc1 | 15.8 µM (active) | –
34 | CCC(c1nnnn1Cc1ccco1)N(Cc1cc2cc(OC)ccc2[nH]c1=O)C1CCCCC1 (stereo not given) | 3.16 µM (active) | –
35 | O=C(Nc1ccc(F)cc1F)c1cnn(-c2ccc(F)cc2)c1-n1cccc1 | inactive | –
36 | COc1cc(NC(=O)c2ccc(-c3csc(C)n3)cc2)c(OC)cc1Cl | – | -6.85% [at 102 µM] (inactive)
37 | O=C(c1ccccc1F)N1CCC(c2nc3c(nnn3Cc3cccc(F)c3)c(=O)[nH]2)CC1 | 1 µM (active) | –
38 | O=c1[nH]oc(O)c1-c1ncc(C(F)(F)F)cc1Cl | 44.7 µM (active) | –
39 | O=C(CCCCCn1c(=O)[nH]c2ccccc2c1=O)NCCc1c[nH]c2ccccc12 | – | -11.9% [at 0.0925 µM] (inactive)
40 | Cc1cc(F)ccc1NC(=O)C(C)n1c2ccccc2c2nc(=O)cc(C)n21 (stereo not given) | – | 7.01% [at 102 µM] (inactive)
41 | C=CCc1cccc2cc(C(=O)OCC)c(=O)oc12 | inactive | –
42 | CCn1c(=N)n(CC(=O)c2cccc(OC)c2)c2ccccc21 | 44.7 µM (active) | –
43 | COc1cc(OC)cc(C(=O)NNC(=O)CNC(=O)c2ccc(Br)o2)c1 | inactive | –
44 | N#Cc1ccsc1NC(=O)CN1CCCCC1 | inactive | –
45 | O=C(Nc1ccc(N2CCOCC2)cc1)c1ccc(-c2ccccc2[N+](=O)[O-])o1 | 17.8 µM (active) | –
46 | COc1ccccc1N1CCN(S(=O)(=O)CCNC(=O)COc2ccc(F)cc2)CC1 | inactive | –
47 | Oc1ccccc1-c1nc2ccc(Cl)cn2c1Nc1ccc2c(c1)OCCO2 | inactive | –
48 | COC(=O)c1ccc(C2CC(=O)Nc3cc(OC)c(OC)cc32)cc1 (stereo not given) | inactive | –

Row | SMILES | Potency | activity, negative = inhibition
49 | O=C(NCc1cccnc1)C(=O)NCC(c1cccnc1)N1CCN(c2ccccc2)CC1 (stereo not given) | inactive | –
50 | CN(CC(=O)Nc1cccc(F)c1)C(=O)C1CSC2(C)CCC(=O)N12 (stereo not given) | inactive | –
51 | CCc1ccc(-n2nc(C)c3c(C)cc(=O)n(CC(=O)Nc4ccc(F)cc4C)c32)cc1 | inactive | –
52 | CCS(=O)(=O)N1Cc2ccccc2CC1C(=O)Nc1ccc(OC)cc1OC (stereo not given) | inactive | –
53 | COc1cc(/C(=C/c2ccccc2)c2ccccc2)c2c(c1)oc1ccccc12 | inactive | –
54 | COc1cc2ccccc2cc1C(=O)Nc1cccc(-c2nc3ccccc3o2)c1 | inactive | –
55 | c1cc(-c2nn[nH]n2)ccc1CN1CCCCC1 | – | -40.3% [at 102 µM] (inactive)
56 | CCCCNC(=S)N/N=C1\CCCCc2ccccc21 | inactive | –
57 | CC1CN(c2cc(=O)n(-c3cccc(Br)c3)c(=O)[nH]2)CC(C)O1 (stereo not given) | 44.7 µM (active) | –
58 | COc1ccc(C(C)=O)cc1COC(=O)Cn1cnc2ccccc2c1=O | 50.1 µM (active) | –
59 | CCc1ccc(N2C(=O)CN(S(=O)(=O)CC)CC2(C)C(=O)NC2CCCCC2)cc1 (stereo not given) | inactive | –
60 | COc1cc(C(C)=O)ccc1OC(C)C(=O)Nc1ccc(S(=O)(=O)N2CCCC2)cc1 (stereo not given) | – | 9.79% [at 12.7 µM] (inactive)
61 | CCCSc1ncc(Cl)c(C(=O)Nc2c(C(=O)Nc3ccccc3)oc3ccccc23)n1 | inactive | –
62 | CCn1ccnc1CNC(=O)CC1C(=O)NCCN1CCCc1ccccc1 (stereo not given) | inactive | –
63 | COCCCNC(=S)NC(=O)c1ccc([N+](=O)[O-])cc1 | inactive | –
64 | OCC[C@H]1C[C@H](O)[C@@H](O)[C@]2(Cc3ccccc3CO2)O1 | – | 12.3% [at 2.33 µM] (inactive)
65 | CCOc1ccc(CCNC(=O)CSc2cc(=O)n(C)c3ccc(Cl)cc23)cc1OCC | inactive | –
66 | C(=N/N1CCN(c2ccccc2)CC1)/c1cccs1 | 10 µM (active) | –
67 | C=CCN1CN(S(=O)(=O)c2ccc(OC)cc2)c2nc3ccccc3nc21 | 7.08 µM (active) | –
68 | Cc1ccc2nc(NC(=O)C3CCN(S(=O)(=O)c4ccc5c(c4)oc(=O)n5C)CC3)sc2c1 | inactive | –
69 | COc1cc(OC)cc(C(=O)Nc2cc3nn(-c4ccccc4)nc3cc2Cl)c1 | inactive | –
70 | O=C(c1ccc(CN2CCOCC2)cc1)N1CCN(c2ccccc2F)CC1 | inactive | –
71 | CCN1C(=O)c2ccccc2S(=O)c2ccc(C(=O)NCc3ccc(F)cc3)cc21 (stereo not given) | inactive | –
72 | O=C(CSc1cccc[n+]1[O-])c1ccc(-c2ccccc2)cc1 | 3.55 µM (active) | –

Row | SMILES | Potency | activity, negative = inhibition
73 | CCOC(=O)N1CCN(C(c2cccnc2)c2ccc3cccnc3c2O)CC1 (stereo not given) | 0.316 µM (active) | –
74 | COc1ccc(OC(C)C(=O)NCCc2nc3ccccc3[nH]2)cc1 (stereo not given) | inactive | –
75 | O=C(CCN1C(=O)C2C3CCC(C3)C2C1=O)Nc1ccc(Cl)cc1Cl (stereo not given) | inactive | –
76 | O=C(c1cc(-c2ccc(Cl)cc2)on1)N1CCN(c2ccccc2)CC1 | inactive | –
77 | CCCCN(C(=O)c1ccc(C)o1)c1c(N)n(CCCC)c(=O)[nH]c1=O | – | 4.93% [at 0.501 µM] (inactive)
78 | Cc1ccc(-c2cc(C(=O)Oc3ccccc3Cl)no2)cc1C | inactive | –
79 | CC(C(=O)N1CCc2ccccc21)N(C)CC(=O)Nc1ccc(F)cc1 (stereo not given) | – | 13.8% [at 12.7 µM] (inactive)
80 | CC(CNC(=O)c1ccc(N)cc1)NC(=O)c1ccc(N)cc1 (stereo not given) | inactive | –
81 | NC1=NC(c2cc(F)cc(F)c2)n2c(nc3ccccc32)N1 (stereo not given) | inactive | –
82 | COc1ccc(C(=O)/C=C/Nc2ccccn2)cc1 | inactive | –
83 | Cc1cccc(C(=O)Nc2ccc(Oc3cnccn3)cc2)c1 | – | -1.31% [at 2.33 µM] (inactive)
84 | O=C(COc1coc(CN2CCN(c3ccccc3)CC2)cc1=O)Nc1ccccc1F | inactive | –
85 | O=C(O)CCCn1cc(NC(=O)COc2cccc(Cl)c2)cn1 | inactive | –
86 | OCCN1CCN(c2nnc(-c3ccccc3)c3ccccc23)CC1 | inactive | –
87 | Cc1ccc(/C=N/NC(=S)NC2CCCCC2)o1 | 50.1 µM (active) | –
88 | CCOc1ccc(-c2cc3nc(C4CCN(C(=O)OC(C)(C)C)CC4)c(C(=O)Nc4ccc(C(=O)OC)cc4)cn3n2)cc1 | inactive | –
89 | CCOc1ccc(CNC(=O)C2CCN(c3nnc(-n4cccc4CNc4ccc(C)cc4)s3)CC2)cc1OC | inactive | –
90 | CCc1ccc(NC(=O)c2nn(-c3ccc(C)cc3)c(=O)n(C)c2=O)cc1 | inactive | –
91 | Cc1nn2c(=O)cc(COC(=O)c3cccc(NC(=O)COc4ccccc4Cl)c3)nc2s1 | inactive | –
92 | COc1ccccc1CC(=O)NCCc1c[nH]c2ccccc12 | inactive | –
93 | CCc1cccc(NC(=O)CSc2nccn2C)c1 | inactive | –
94 | COc1cc(OC)c(NC(=O)c2nc(-c3ccncc3)no2)cc1Cl | inactive | –
95 | Cc1noc2ncnc(NCc3ccccc3Cl)c12 | inactive | –

Source: PubChem BioAssay AID504332 (National Center for Advancing Translational Sciences (NCATS), 2011)
